Results from PubChem BioAssay (NCI).
About 83,000 compounds went through this panel and 20% of them were active in at least one assay; those are over-represented in the sample as a whole.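 Growth was measured after 48 h exposure to one concentration of compound in 96-well plates. Values under 10 count as active.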 The source made the active and inactive calls.

Legend:
Assay in all cases: NCI-60 one-dose screen, 48 h (100 = growth as untreated, 0 = no growth, -100 = all killed)
Conditions in all cases: 10 µM unless noted
[1] = test system: NCI-H23 lung
[2] = test system: NCI-H226 lung
[3] = test system: NCI-H322M lung
[4] = test system: HOP-62 NSCLC
[5] = test system: NCI-H460 lung
[6] = test system: HOP-92 NSCLC
[7] = test system: NCI-H522 lung
[8] = test system: A549/ATCC NSCLC
[9] = test system: 786-0 renal
[10] = test system: COLO 205 colon
[11] = test system: DU-145 prostate
[12] = test system: K-562 leukemia
[13] = test system: MALME-3M melanoma
[14] = test system: MDA-MB-231 breast
[15] = test system: SF-268 CNS
[16] = test system: SF-295 CNS
[17] = test system: SF-539 CNS
[18] = test system: UACC-257 melanoma
[19] = test system: M14 melanoma
[20] = test system: RXF 393 renal

Measured: growth

CCc1ccccc1C(=O)N(CC)CC
inactive: [1] 103% | [2] 95.4% | [3] 105% | [4] 103% | [5] 104% | [6] 107% | [7] 105% | [8] 97.1% | [9] 101% | [10] 111% | [11] 104% | [12] 106% | [13] 102% | [14] 100% | [15] 97.5% | [16] 97.6% | [17] 94.9% | [18] 103% | [19] 103%

OC1Cc2ccccc2C1
inactive: [1] 90.2% | [2] 101% | [3] 98.7% | [4] 95.7% | [5] 104% | [6] 68.7% | [7] 92.6% | [8] 97.1% | [9] 98.7% | [10] 98.8% | [11] 103% | [12] 48.3% | [13] 95.2% | [20] 101% | [15] 102% | [16] 95.2% | [17] 97.1% | [18] 90.9% | [19] 94.9%

CNc1ccccc1C(=O)N/N=C/C=C/c1ccccc1
inactive: [1] 39.1% | [2] 66.7% | [3] 30.8% | [4] 26.9% | [5] 11% | [6] 69.3% | [8] 30.7% | [9] 35.3% | [11] 14.9% | [13] 31.5% | [14] 49.3% | [15] 34.9% | [17] 21.7% | [18] 39.1% | [19] 17.1%
active: [7] -18.1% | [10] -1.61% | [12] 8.9% | [16] -0.27%

NNc1ncnc2nc[nH]c12
active: [7] -15.7%
inactive: [1] 85.2% | [2] 47.9% | [3] 50.5% | [4] 40.7% | [5] 50.4% | [6] 86.9% | [8] 31.5% | [9] 43.2% | [10] 52.5% | [11] 36.6% | [12] 48.4% | [13] 120% | [14] 14.9% | [15] 83.7% | [16] 45.9% | [17] 101% | [18] 45.1% | [19] 48%

CN(C)c1ncnc2c1cnn2C
inactive: [1] 103% | [2] 98.9% | [3] 102% | [4] 95.8% | [5] 103% | [6] 89.2% | [7] 106% | [8] 93.9% | [9] 99% | [10] 107% | [11] 104% | [12] 97% | [13] 103% | [14] 109% | [15] 84.6% | [16] 94.5% | [17] 94.2% | [18] 84.2% | [19] 103%

O=C(O)CC1=CCCCC1
inactive: [1] 98.9% | [2] 103% | [3] 98.7% | [4] 98.3% | [5] 106% | [6] 82.8% | [7] 101% | [8] 98.5% | [9] 95.2% | [10] 108% | [11] 102% | [12] 102% | [13] 90.8% | [14] 98% | [15] 93.4% | [16] 95.2% | [17] 98.4% | [18] 100% | [19] 95.8%

N=C(N)c1nn(C2OC(CO)C(O)C2O)c2nc[nH]c(=O)c12 (configuration not stated)
active: [1] -34.1% | [3] 6.64% | [4] -12% | [5] 2.95% | [6] -23.5% | [9] -2.36% | [10] -11.5% | [11] -49.1% | [12] -5.78% | [13] -39.9% | [14] -15.3% | [15] -7.38% | [16] 8.51% | [17] -43.8% | [18] 3.08% | [19] -54.8%
inactive: [2] 13.5% | [7] 11.5% | [8] 19.1%

CC(C)C(C)(C)C(=O)C(C)(C)C(C)(C)C
inactive: [1] 90.6% | [2] 90.5% | [3] 97.9% | [4] 103% | [5] 101% | [6] 88.3% | [7] 92.4% | [8] 93.3% | [9] 108% | [10] 104% | [11] 107% | [12] 96.8% | [13] 92.6% | [20] 104% | [15] 102% | [16] 95.8% | [17] 98.8% | [18] 92.6%

COC(=O)c1cccc([N+](=O)[O-])c1
inactive: [1] 96.3% | [2] 103% | [3] 103% | [4] 79.4% | [5] 108% | [6] 95.1% | [7] 101% | [8] 94.9% | [9] 104% | [10] 112% | [11] 105% | [12] 120% | [13] 102% | [20] 108% | [15] 102% | [16] 105% | [17] 98.5% | [18] 95.5% | [19] 105%

C=COC(=O)CCOCC(CC)CCCC (configuration not stated)
inactive: [1] 105% | [2] 98.7% | [3] 98.7% | [4] 97.3% | [5] 106% | [6] 111% | [7] 109% | [8] 89.6% | [9] 91.2% | [10] 111% | [11] 96.5% | [12] 92.9% | [14] 106% | [20] 108% | [15] 99.5% | [16] 102% | [17] 105% | [18] 108% | [19] 99.9%

C=CCNC(=S)N/C=C(/C(=O)c1ccccc1)c1ccccc1
inactive: [1] 97.4% | [2] 104% | [3] 111% | [4] 96.7% | [5] 104% | [6] 95.7% | [7] 109% | [8] 103% | [9] 111% | [10] 95.3% | [11] 109% | [12] 102% | [14] 107% | [20] 111% | [15] 98.2% | [16] 110% | [17] 101% | [18] 109% | [19] 91.9%

O=C(O)c1ccc([N+](=O)[O-])cc1S(=O)(=O)O
inactive: [1] 104% | [2] 104% | [3] 113% | [4] 107% | [5] 105% | [6] 119% | [7] 101% | [8] 97.2% | [9] 102% | [10] 112% | [11] 104% | [12] 107% | [13] 108% | [20] 114% | [15] 98% | [16] 102% | [17] 107% | [18] 100% | [19] 108%

COc1cccc(N=CNc2cccc(OC)c2)c1
inactive: [1] 98.3% | [2] 99.7% | [3] 96% | [4] 103% | [5] 109% | [6] 93.5% | [7] 85.6% | [8] 92.4% | [9] 98.8% | [10] 107% | [11] 107% | [12] 66% | [14] 91.9% | [20] 105% | [15] 105% | [16] 112% | [17] 98.3% | [18] 106% | [19] 104%

CSCC[C@@H]1C(=O)N(C)[C@H](C(C)(C)C)N1C(=O)c1ccccc1
inactive: [1] 101% | [2] 102% | [3] 97.6% | [4] 103% | [5] 112% | [6] 108% | [7] 107% | [8] 101% | [9] 106% | [10] 113% | [11] 106% | [12] 114% | [14] 111% | [20] 111% | [15] 94.8% | [16] 108% | [17] 107% | [18] 100% | [19] 105%

Cc1[nH]n(-c2ccccc2)c(=O)c1C=NC(=S)C(N)=S
inactive: [1] 98.1% | [2] 99.7% | [3] 110% | [4] 104% | [5] 107% | [6] 84% | [7] 86.2% | [8] 93.6% | [9] 104% | [10] 106% | [11] 106% | [12] 101% | [14] 98.9% | [20] 106% | [15] 100% | [16] 98.4% | [17] 106% | [18] 97.7% | [19] 103%

CSc1nc2[nH]ncc2c(=O)[nH]1
inactive: [1] 94.8% | [2] 91.4% | [3] 108% | [4] 101% | [5] 98.8% | [6] 106% | [7] 99.9% | [8] 111% | [9] 101% | [10] 107% | [11] 104% | [12] 113% | [13] 101% | [20] 92.6% | [15] 95.2% | [16] 96.2% | [17] 96% | [18] 109% | [19] 92.1%

COCC(N)=O
inactive: [1] 103% | [2] 99% | [3] 100% | [4] 95% | [5] 108% | [6] 94.5% | [7] 100% | [8] 104% | [9] 92% | [10] 111% | [11] 98.4% | [12] 91.8% | [14] 108% | [20] 108% | [15] 103% | [16] 102% | [17] 96% | [18] 116% | [19] 105%
